MITF primary = MITF inhibitors, primary screen, biochemical, AlphaScreen, human. Microphthalmia-associated transcription factor (Homo sapiens), O75030. AlphaScreen MITF homodimerization, bead proximity signal. inhibition, % at 2.6 µM. hit rate 0.91% among 650,000. AID 1259374, 2018; in the data active = inhibition above about 50%
Target sequence (O75030 whole entry, looked up): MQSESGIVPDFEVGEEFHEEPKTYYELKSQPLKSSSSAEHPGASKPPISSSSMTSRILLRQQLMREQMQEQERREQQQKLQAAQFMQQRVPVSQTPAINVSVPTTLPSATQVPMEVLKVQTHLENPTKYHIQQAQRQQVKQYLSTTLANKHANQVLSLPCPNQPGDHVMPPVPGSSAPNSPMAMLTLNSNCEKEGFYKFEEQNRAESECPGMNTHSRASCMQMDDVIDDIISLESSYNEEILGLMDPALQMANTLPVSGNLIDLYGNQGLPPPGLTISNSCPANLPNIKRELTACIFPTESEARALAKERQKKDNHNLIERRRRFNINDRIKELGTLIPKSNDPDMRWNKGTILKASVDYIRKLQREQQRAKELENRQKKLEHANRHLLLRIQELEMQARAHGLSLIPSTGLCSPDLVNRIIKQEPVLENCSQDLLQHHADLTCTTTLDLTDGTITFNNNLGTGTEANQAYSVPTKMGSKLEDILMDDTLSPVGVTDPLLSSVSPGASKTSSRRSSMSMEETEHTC
TEAD-YAP block = TEAD-YAP interaction inhibition, primary screen, TEAD-YAP interaction inhibitor project, luminescence, HEK-TIYL cells. hit rate 1.4% among 640,000. AID 1259422, 2018. TEAD-Gal4/YAP UAS-luciferase luminescence. inhibition, % at 9.12 µM; in the data active = inhibition above about 32%
FBW7 activator = FBW7 E3 ligase activators, primary screen, biochemical, AlphaScreen, human | F-box/WD repeat-containing protein 7 (Homo sapiens), Q969H0 | AlphaScreen FBW7–phospho-cyclin E peptide binding, activator screen | normalized activity (activation), % at 26.1 µM | hit rate 0.13% among 650,000; in the data active = normalized activity above about 1.9%;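 also: purified mutant Fbw7 with reduced substrate affinity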
GPR151 activ = activators of human GPR151, primary screen, cell-based, PathHunter beta-arrestin, luminescence. G-protein coupled receptor 151 (Homo sapiens), Q8TDV0. PathHunter beta-arrestin GPR151 cells. activation, % at 11.2 µM. hit rate 1% among 650,000; in the data active = activation above about 4.9%
GPR151 confirm = GPR151 activators, triplicate retest, confirmation, cell-based, PathHunter beta-arrestin, luminescence; GPR151 PathHunter beta-arrestin cells, 90 min; % of EA-reagent control over plate median; 6,700 tested, under 10 active; shares compounds with GPR151 activ; activation, % at 11.2 µM;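 active = mean percent activation across replicates above the confirmation screen cutoff of 4.91%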
GPR119 ag = GPR119 activators in beta-arrestin cells, counter-screen for GPR151 activator project, cell-based, PathHunter beta-arrestin, luminescence, triplicate; shares compounds with GPR151 activ; 90 min; 0 = compound-well median, 100 = enzyme-acceptor control; activation, % at 11.2 µM; hit rate 0.3% among 6,700; AID 1508611, 2020;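 active = mean percent activation in the counterscreen above 29.09%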;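 also: counterscreen on off-target GPR119 to flag nonselective hits from the GPR151 activator screen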
Large screens that a line does not name were inactive (follow-up assays come after a bar, where shown); ! = not confirmed by another sample. Hits are enriched below; roughly 3.4% of the tested compounds scored in any of these assays.

Cc1ccccc1NC(=O)Cn1nc(C)n2cccc2c1=O	GPR151 activ 8.6 | GPR151 confirm inactive | GPR119 ag inactive
COc1ccccc1C(=O)Nc1ccc2oc(-c3ccc(C(C)(C)C)cc3)nc2c1	GPR151 activ 6.2 | GPR151 confirm inactive | GPR119 ag inactive
Cc1nnc(NS(=O)(=O)c2ccc(C(C)(C)C)cc2)s1	none
CCN(CCCNC(=O)c1cc(-c2ccccn2)nc2ccccc12)c1cccc(C)c1	GPR151 activ 8.0 | GPR151 confirm inactive | GPR119 ag inactive
O=C(Cn1nc2oc3ccccc3n2c1=O)NC1CCCC1	GPR151 activ 7.8 | GPR151 confirm inactive | GPR119 ag inactive
CCCCCCCCCCCCCCCC(=O)NCCO	GPR151 activ 9.1! | GPR151 confirm inactive | GPR119 ag inactive
CCN(CC)C(=O)/C(=C\c1cccc([N+](=O)[O-])c1)NC(=O)c1ccccc1Br	none
CCCCOc1ccc(-c2nn(-c3ccccc3)cc2/C=c2\sc3nc(=O)c(C)nn3c2=O)cc1C	none
O=C(O)c1ccccc1C(=O)Nc1ccc(Cl)cn1	none
COCCn1c(SCC(=O)N2CCCC2=O)nnc1-c1ccncc1	GPR151 activ 5.3 | GPR151 confirm inactive | GPR119 ag inactive
CC(C#N)OC(=O)c1ccc(N2CCCC2=O)cc1 (configuration not stated)	none
O=S(=O)(Nc1nc2ccc(S(=O)(=O)N3CCCCC3)cc2s1)c1ccccc1	GPR151 activ 5.3 | GPR151 confirm inactive | GPR119 ag inactive
COc1cccc(NC(=O)C2CCC(CNc3c(N4CCOCC4)c(=O)c3=O)CC2)c1 (configuration not stated)	none
O=C(Nc1cc(Oc2ccc(F)cc2F)cc([N+](=O)[O-])c1)c1oc(=O)c2ccccc2c1-c1ccccc1	GPR151 activ 5.5 | GPR151 confirm inactive | GPR119 ag inactive
NNC(=O)c1cc(-c2ccccc2)nc2ccc(Br)cc12	none
Cc1ccc(-n2ncc3c(N4CCCCC4)ncnc32)c(C)c1	none
COC(=O)CCS(=O)(=O)c1ccc(Cl)cc1	none
COc1ccc(CCNC(=O)c2cccc(N3CCCC3CO)n2)cc1 (configuration not stated)	TEAD-YAP block 46, GPR151 activ 8.7 | GPR151 confirm inactive | GPR119 ag inactive
Cc1ccc(CNC(=O)c2csnn2)cc1	GPR151 activ 12.6 | GPR151 confirm inactive | GPR119 ag inactive
COc1ccc(/C=N/NC(=O)C2CC(=O)N(c3ccc(Br)cc3)C2)cc1 (configuration not stated)	none
CC(Oc1ccc(F)cc1)C(=O)N(Cc1ccccc1Cl)C1CCS(=O)(=O)C1 (configuration not stated)	none
Cc1cc(C)n2nc(C(=O)OCC(=O)Nc3ccccc3Oc3ccccc3)nc2n1	none
COc1cc(NC(=O)Nc2nnc(N3CCCCC3)s2)cc(OC)c1	GPR151 activ 5.3 | GPR151 confirm inactive | GPR119 ag inactive
Cc1cc(C)n(Cc2cccc([N+](=O)[O-])c2)n1	none
COc1cc(I)cc(CNc2ccc(F)cc2)c1O	GPR151 activ 5.4 | GPR151 confirm inactive | GPR119 ag inactive
CC(=O)NC(CC(C)C)c1nnc2n1CCN(Cc1cccs1)CC2 (configuration not stated)	none
CCN(CC)CCNCC(=O)Nc1ccc2c(c1)OCO2	none
COCCNC(=O)Nc1nc(-c2ccc3c(c2)CCCC3)cs1	GPR151 activ 7.3 | GPR151 confirm inactive | GPR119 ag inactive
CCOC(=O)C1=C(C)N(C)C(SC)=NC1c1ccco1 (configuration not stated)	GPR151 activ 6.4 | GPR151 confirm inactive | GPR119 ag inactive
CCOC(=O)C(C)N1C(=O)S/C(=C/c2cc(Cl)cc(OC)c2O)C1=O (configuration not stated)	GPR151 activ 6.7 | GPR151 confirm inactive | GPR119 ag inactive
O=c1cc(Cc2ccccc2)nc2c(-c3ccccc3)c[nH]n12	GPR151 activ 7.4 | GPR151 confirm inactive | GPR119 ag inactive
COc1sc(SC)cc1/C=N/Nc1ccc([N+](=O)[O-])cc1	none
CN1C(=O)C(Cc2ccco2)C(=O)N(C)C1=O	none
CCCCn1nnnc1SCC(=O)NNC(=O)c1ccco1	GPR151 activ 5.9 | GPR151 confirm inactive | GPR119 ag inactive
Cc1cccc(NC(=O)CCC2CCN(C(=O)c3cc(C)nc(C)n3)CC2)c1	GPR151 activ 5.2 | GPR151 confirm inactive | GPR119 ag inactive
N#Cc1ccc(C(=O)NCc2nc(-c3ccncc3)n[nH]2)cc1	GPR151 activ 5.3 | GPR151 confirm inactive | GPR119 ag inactive
COc1ccc(NC(=O)C2CC(=O)NC(Nc3ccc(C)cc3C)=N2)cc1 (configuration not stated)	GPR151 activ 12 | GPR151 confirm inactive | GPR119 ag inactive
O=C(Nc1ccc(Cl)c(C(F)(F)F)c1)c1ccc2c(=O)n(Cc3cccc(Br)c3)c(=S)[nH]c2c1	GPR151 activ 6.2 | GPR151 confirm inactive | GPR119 ag inactive
COCCNC(=O)CN(C(=O)CCC(=O)Nc1ccccn1)c1ccc2c(c1)OCO2	none
C/C(N)=C(/C#N)C(=O)COC(=O)CCN1C(=O)C2CCCCC2C1=O (configuration not stated)	none
Cc1cc(C)cc(NC(=O)C2CC3CCCN3C23C(=O)Nc2ccccc23)c1 (configuration not stated)	none
CC(C)(C)NC(=O)Cn1nc(C(=O)O)c2ccccc2c1=O	GPR151 activ 5.9 | GPR151 confirm inactive | GPR119 ag inactive
O=C1/C(=C\N2CCCC2)c2ccccc2C(=O)N1c1ccccc1	GPR151 activ 5.0 | GPR151 confirm inactive | GPR119 ag inactive
O=C(O)COc1coc(CN2CCN(c3cccc(Cl)c3)CC2)cc1=O	none
Cc1cccc(-n2cc(-c3ccccc3)nc2SCC(=O)Nc2ccc(Cl)cc2)c1	GPR151 activ 6.3 | GPR151 confirm inactive | GPR119 ag inactive
COc1ccc(NC(=O)CN2C(=O)COc3ccc(C)cc32)cc1OC	GPR151 activ 6.0 | GPR151 confirm inactive | GPR119 ag inactive
CC1CN2C(=O)Cc3c(S(=O)(=O)Nc4ccc(F)cc4)ccc(c32)S1 (configuration not stated)	none
O=C(Nc1ccccc1)c1ccccc1OCC(O)Cn1c2ccccc2c2ccccc21 (configuration not stated)	GPR151 activ 13 | GPR151 confirm inactive | GPR119 ag inactive
O=C(CCCc1ccccc1)Nc1ccc(F)cc1	GPR151 activ 6.1 | GPR151 confirm inactive | GPR119 ag inactive
CCCC(=O)NCC(c1ccco1)S(=O)(=O)c1ccc(C)cc1 (configuration not stated)	none

Compound activity (PubChem)
